The values that follow come from PubChem BioAssay (NCI).

Experiment [1] can be described thus: NCI Yeast Anticancer Drug Screen. Data for the rad50 strain (AID 155).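 Note: 0% = growth of vehicle-only cultures of the same strain.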 As to conditions: S. cerevisiae rad50 strain growth inhibition; at 50.0 µM; hits give high values. Put shortly: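 A DNA repair-deficient yeast mutant serves as the test organism; compound-induced growth inhibition is calculated against vehicle-treated cells.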
Experiment [2] is described as follows: NCI Yeast Anticancer Drug Screen. Data for the mec2-1 strain (AID 157). As to conditions: S. cerevisiae mec2-1 strain, at 50.0 µM, hits give high values. Put shortly:
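Vehicle-treated cultures served as reference for growth inhibition of compound-exposed mec2-1 yeast.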

The nature of experiment [3]: NCI Yeast Anticancer Drug Screen. Data for the sgs1 mgt1 strain (AID 161).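 Note: 0% = growth of cultures given vehicle only.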 As to conditions: S. cerevisiae sgs1 mgt1 strain, at 50.0 µM, hits give high values. In a few lines: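 Mutant yeast exposed to compound; growth scored against vehicle-only wells.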
A short description of experiment [4]: NCI Yeast Anticancer Drug Screen. Data for the cln2 rad14 strain (AID 165).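 Note: 0% = growth equal to vehicle treated cultures.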 As to conditions: S. cerevisiae cln2 rad14 strain, at 50.0 µM, hits give high values. Put shortly:
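Each compound was tested on cln2 rad14 yeast. Inhibition of growth was calculated against vehicle-exposed controls.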

The nature of experiment [5]: NCI Yeast Anticancer Drug Screen. Data for the bub3 strain (AID 167). As to conditions: S. cerevisiae bub3 mutant strain, at 50.0 µM, hits give high values. In a few lines: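 Inhibition values come from growth of compound-treated mutant yeast normalised to vehicle-treated controls.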
Experiment [6] can be described thus: NCI Yeast Anticancer Drug Screen. Data for the mlh1 rad18 strain (AID 175). As to conditions: S. cerevisiae mlh1 rad18 strain growth inhibition; at 50.0 µM; hits give high values. In a few lines:
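Vehicle-treated cultures served as the reference for growth inhibition in a yeast strain carrying DNA damage repair alterations exposed to each compound.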

The panel holds about 79,000 compounds, 15% with a hit somewhere; the sample as a whole holds those more often. Unmarked numbers belong to inactive results. The source made the active and inactive calls. Cut-off read from the data, not from the text of the source: active = growth inhibition above about 70%; inactive = the rest.

With `CN(C)c1ccc2c(c1)Cc1cc(NC(=O)CCC(=O)O)ccc1-2`, the growth inhibition in experiment [1] was 8.7%; in experiment [2] it was 6.4%; in experiment [3], 19.4%; in experiment [4], -1.6%; in experiment [5], 8.85%; in experiment [6] it was 14.3%.
On to `Cc1ccc(S(=O)(=O)NC(=O)C2(Br)S(=O)(=O)OCCOS2(=O)=O)cc1`, for which the growth inhibition was 1.25% in experiment [1]; -28.4% in experiment [2]; 6.1% in experiment [3]; -54.9% in experiment [4]; 24.6% in experiment [5]; 12% in experiment [6].
As for `CCCCSC1=NCCN1`, the growth inhibition is 14.8% in experiment [1]; 9.15% in experiment [2]; -3.9% in experiment [3]; 5.5% in experiment [4]; 5.25% in experiment [5]; 10.5% in experiment [6].
Turning to `CCNC(=S)NNC(=O)c1ccc(N=NN(C)C)cc1`, the growth inhibition in experiment [1] is -5.15%; in experiment [2], 12.8%; in experiment [3], 10.3%; in experiment [4], -13.4%; in experiment [5], 14.8%; in experiment [6] it was 10.9%.
As for `Cc1[nH]c(/N=C/c2ccc(N(C)C)cc2)c(C#N)c1C`, the growth inhibition in experiment [1] was -10.1%; in experiment [2], -0.6%; in experiment [3], -18.4%; in experiment [4], -8%; in experiment [5], -5.75%; in experiment [6], -7.75%.
For the molecule `Cc1ccc(NC(=O)NCc2ccncc2)cc1NC(=O)NCc1ccncc1`, the growth inhibition was 13% in experiment [1]; 15% in experiment [2]; 20.8% in experiment [3]; 20.2% in experiment [4]; 30.9% in experiment [5]; 24.8% in experiment [6].
For the molecule `CN(C)c1ccc(CC2Cc3ccccc3C2O)cc1` (stereo not drawn), the growth inhibition in experiment [1] was 6.75%; in experiment [2], -6.55%; in experiment [3], 10.2%; in experiment [4], -11.7%; in experiment [5], 12.3%; in experiment [6], 5.9%.
For the molecule `CC(C)CCCC(C)[C@H]1CC[C@H]2[C@@H]3CC[C@H]4C[C@@H](CCC=C(c5cc(Cl)c(O)c(C(=O)OC(C)C)c5)c5cc(Cl)c(O)c(C(=O)OC(C)C)c5)CC[C@]4(C)[C@H]3CC[C@]12C` (stereo partly drawn), the growth inhibition in experiment [1] is 17.7%; in experiment [2], 9.05%; in experiment [3], 23.1%; in experiment [4], 18.7%; in experiment [5], 11.5%; in experiment [6] it was -32.5%.
Regarding `COc1ccc(C2OC3=C(Nc4ccc(Cl)cc4N3)C2=O)cc1` (stereo not drawn), the growth inhibition in experiment [1] is -1.9%; in experiment [2] it was 0.3%; in experiment [3], 6.65%; in experiment [4], 9.4%; in experiment [5], -9.3%; in experiment [6], 14.9%.
Regarding `O=C1C[C@@]23CCC4(CC2=CCC[C@H]3O1)OCCO4`, the growth inhibition in experiment [1] is -16.9%; in experiment [2], -19.6%; in experiment [3], 3.2%; in experiment [4], 14.7%; in experiment [5], 17.5%; in experiment [6] it was -12.3%.
Consider `Cc1[nH]c2ccccc2c1-c1cc(-c2cc(-c3c(C)[nH]c4ccccc34)nc(N)n2)nc(N)n1`, for which the growth inhibition is -12.9% in experiment [1]; 8.95% in experiment [2]; -25.8% in experiment [3]; 3.05% in experiment [4]; -11.3% in experiment [5]; -1.95% in experiment [6].
Consider `COC(=O)C1CCc2c(ccc3cc(OC)ccc23)C1(C)C(=O)OC` (stereo not drawn), for which the growth inhibition in experiment [1] is -14.5%; in experiment [2] it was -7.65%; in experiment [3], -7.4%; in experiment [4], -40.1%; in experiment [5], -2.2%; in experiment [6], -10.2%.
Turning to `O=C(Nc1ccc(S(=O)(=O)N2CCCCC2)cc1)OC1CCCCC1`, the growth inhibition was 16.4% in experiment [1]; 3.75% in experiment [2]; -4.2% in experiment [3]; 23.6% in experiment [4]; 30.9% in experiment [5]; -5.45% in experiment [6].
Consider `COc1cc(C2C(Cl)C(=O)N2NC(=O)c2ccc(NC(C)=O)cc2)cc(Br)c1O` (stereo not drawn), for which the growth inhibition in experiment [1] is -0.25%; in experiment [2], -14.8%; in experiment [3], -9.6%; in experiment [4] it was -24.9%; in experiment [5] it was -7.9%; in experiment [6] it was -30.9%.
With `Cc1ccc2nc(C)ccc2c1`, the growth inhibition was -38.2% in experiment [1]; -23.2% in experiment [2]; -2.7% in experiment [3]; -16.1% in experiment [4]; -0.2% in experiment [5]; -3.4% in experiment [6].
As to `OC(CNc1ccc(Cl)cc1)CN1CCOCC1` (stereo not drawn), the growth inhibition in experiment [1] is 77.7% (active); in experiment [2], 15.2%; in experiment [3], 14.9%; in experiment [4], -1.05%; in experiment [5] it was -3.7%; in experiment [6], 42%.
Take `O=C(Cn1c2c(c3ccccc31)CCCC2)N1CCCC1`: the growth inhibition in experiment [1] is -11.8%; in experiment [2] it was -39.9%; in experiment [3] it was 0.05%; in experiment [4] it was 2.75%; in experiment [5], 7.05%; in experiment [6], -23.7%.
Turning to `COC(=O)C(=O)c1c2ccccc2n2ccc3c4ccccc4[nH]c3c12`, the growth inhibition in experiment [1] is 25.9%; in experiment [2], 8.9%; in experiment [3], -5.75%; in experiment [4] it was 10.1%; in experiment [5], 9.6%; in experiment [6] it was 10.5%.
